# Sampled rows, rich in hits. Any-hit rate of the full collection: about 3%.
# C8 TRAIL sens: viability loss with TRAIL in NB7+C8 cells, primary screen, TRAIL sensitizer project, cell-based, ATPlite luminescence; inhibition (viability loss, TRAIL sensitization), % at 10 µM; hit rate 1% among 360,000; AID 624354, 2012;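 active = compounds causing at least 50% loss of cell viability in the single-dose screen, relative to plate controls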
# SENP7 block: SENP7 protease inhibitors, primary screen, biochemical, luminescence, uHTS; recombinant SENP7, Z-RLRGG-aminoluciferin luminescence, 40 min; hit rate 1.5% among 330,000; Sentrin-specific protease 7 (Homo sapiens), Q9BQF6; AID 434973, 2010; inhibition, % at 5 µM;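 active = inhibition above about 50% at the single test dose, limit read from the data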;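 also: plate controls were DMSO with enzyme for no effect and no enzyme buffer wells for full effect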
# Target sequence (Q9BQF6 706-1050 limits assumed): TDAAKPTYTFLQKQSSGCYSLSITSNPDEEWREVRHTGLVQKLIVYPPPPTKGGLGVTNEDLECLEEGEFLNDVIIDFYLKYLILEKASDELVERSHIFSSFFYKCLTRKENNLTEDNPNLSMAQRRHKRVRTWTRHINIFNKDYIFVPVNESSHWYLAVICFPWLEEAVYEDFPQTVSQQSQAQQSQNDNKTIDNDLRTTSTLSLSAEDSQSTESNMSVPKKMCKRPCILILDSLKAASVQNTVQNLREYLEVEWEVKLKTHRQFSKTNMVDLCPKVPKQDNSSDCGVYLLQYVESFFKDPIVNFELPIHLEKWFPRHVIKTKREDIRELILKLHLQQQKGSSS
# SENP6 inh: SENP6 protease inhibitors, primary screen, biochemical, luminescence, uHTS; Sentrin-specific protease 6 (Homo sapiens), Q9GZR1; Recombinant SENP6 catalytic domain, aminoluciferin luminescence; inhibition, % at 10 µM; hit rate 1.8% among 330,000; AID 2599, 2010;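 active = inhibition above about 50% at the single tested dose, limit read from the data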;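 also: plate controls were DMSO wells with enzyme for no effect and DMSO wells lacking enzyme for full effect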
# SENP8 block-1: SENP8 protease inhibitors, primary screen, biochemical, luminescence. Sentrin-specific protease 8 (Homo sapiens), Q96LD8. purified SENP8, Z-RLRGG-aminoluciferin cleavage. inhibition, % at 10 µM. hit rate 1.2% among 330,000; in the data active = inhibition above about 50%
# Target sequence (Q96LD8 whole entry, looked up): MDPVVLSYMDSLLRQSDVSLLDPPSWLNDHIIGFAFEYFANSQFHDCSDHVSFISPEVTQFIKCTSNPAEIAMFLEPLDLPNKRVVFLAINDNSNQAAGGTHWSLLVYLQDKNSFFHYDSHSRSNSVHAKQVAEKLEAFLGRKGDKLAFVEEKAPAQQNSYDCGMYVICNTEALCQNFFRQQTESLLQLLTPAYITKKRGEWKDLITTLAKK
# SENP8 block-2: human SENP8 protease inhibitors, primary screen, biochemical, fluorescence, Nedd8 protein substrate, uHTS; inhibition, % at 20 µM; AID 602440, 2012; recombinant SENP8; hit rate 0.64% among 360,000; in the data active = inhibition mostly above about 40%, no sharp cut-off; inactive = mostly below about 27%
# PPC-1+TRAIL kill: compounds killing PPC-1 cancer cells with TRAIL present, primary screen, TRAIL potentiator project, ATPLite luminescence, uHTS | hit rate 0.41% among 220,000 | AID 1443, 2008 | cell killing (% activity), % at 4 µM or 5 µM | PPC-1 cells + TRAIL, ATPLite viability luminescence;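 active = cell killing above 50% in the first pass at 4 µM, then a duplicate retest at 5 µM averaging 50% or more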;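 also: plate controls were cells with TRAIL plus DMSO for no effect and medium-only wells lacking cells for full effect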
# An asterisk follows results filed as active; . = no result given.
SMILES,C8 TRAIL sens,SENP7 block,SENP6 inh,SENP8 block-1,SENP8 block-2,PPC-1+TRAIL kill
CCOc1[nH]n(-c2ccccc2)c(=O)c1C=Nc1ccccc1,-5.7,-4.4,-6.5,-6.8,16.5,4.5
CCOC(=O)C1(C)CCCN1C(=O)c1ccc(OC)cc1 (configuration not stated),-1.5,.,.,.,9.4,.
COC1=CC(=O)OC(c2cccc(Cl)c2)C1 (configuration not stated),0.3,.,.,.,21.7,.
Oc1ccccc1-c1n[nH]c(-c2ccccc2O)n1,60.2*,.,.,.,-84.9,.
Cc1cnc(C(=O)OC(C(=O)c2c[nH]c3ccccc23)c2ccccc2)cn1 (configuration not stated),-5.4,-9.5,-5.7,-9.8,-1.8,.
CCOC(=O)Nc1ccc2c(c1)OCO2,-28.9,-6.4,-32.2,-10.8,6.4,13.1
Cn1c(O)c(N=NC(=O)CNC(=O)c2ccccc2)c2ccccc21,-7.5,0.8,-21.5,6.1,9.7,.
Nc1ncc(Br)cc1S(=O)(=O)NCCC(=O)NCCc1ccc(Cl)cc1,-3.2,1.3,-3.4,9.6,-28.5,.
C/C=C/c1cccc(-c2nc(C(=O)N3CCCCC3)cc3c2[C@@H](CCO)N(C(=O)NC(C)C)C3)c1,-6.3,.,.,.,12.3,.
Cc1cc(=O)n2c(nc3ccccc32)[nH]1,-4.9,-9.2,2.6,-2.3,-270.5,17.3
Nc1nc(N)c2cc(S(=O)(=O)c3ccc4ccccc4c3)ccc2n1,72.3*,.,.,.,-450.8,.
Cc1cnc(C(=O)OCC(=O)c2ccc[nH]2)cn1,12.8,-15.0,-2.3,-8.9,-5.3,.
CCS(=O)(=O)N1CCN(c2ccc([N+](=O)[O-])c(NCc3ccccc3)c2)CC1,-0.3,2.5,-17.0,4.1,34.8,11.4
C/C(N)=C(/C#N)C(=O)COC(=O)[C@@H](NC(=O)c1ccccc1Cl)C(C)C,1.0,1.6,-8.0,-1.1,7.1,27.2
COc1ccc(-c2csc(NC(=O)c3ccc(C(C)(C)C)cc3)c2C(=O)O)cc1,.,11.3,-8.3,-1.9,.,.
CC(=O)c1cccc(-c2ccnc3c2CC(C(=O)NCc2ccco2)O3)c1 (configuration not stated),18.1,.,.,.,0.4,.
CC(C)(C)c1ccc2c(c1)OC(C(=O)N/N=C\c1ccc[nH]1)CO2 (configuration not stated),61.5*,-0.9,0.6,1.6,14.6,.
C=CCOc1cccc(C(=O)Nc2ncn[nH]2)c1,-3.8,7.6,-17.9,0.7,11.0,.
O=C1Nc2ccccc2N(C(=O)c2c(F)cccc2F)C1c1nc2ccccc2[nH]1 (configuration not stated),77.2*,.,.,.,-290.3,.
Cc1ccc(NC(=O)Cc2nc(COC(=O)Cc3cccc(C(F)(F)F)c3)cs2)cc1,-8.3,-4.0,-3.4,3.0,-41.1,.
O=C1c2ccccc2-c2onc3ccc(NCc4ccco4)c1c23,17.5,-4.6,63.9*,24.5,99.8*,5.5
CCOC(=O)C1C(c2cc(OC)c(O)c(OC)c2)NC(=S)NC1(O)C(F)(F)F (configuration not stated),-1.7,4.2,5.1,4.6,5.3,53.1*
O=C(N/N=C/c1sc(=O)n(-c2ccccc2)c1Cl)c1ccccc1,40.9,75.6*,83.3*,55.6*,-7.4,30.2
CCOc1ccc(NC(=O)CSc2nc3ccsc3c(=O)n2Cc2ccc(C(=O)O)cc2)cc1,-11.3,.,.,.,15.9,.
CCC(C)[C@H](N)C(=O)N[C@H]1CCC2C3CC=C4C[C@@H](O)CC[C@]4(C)C3CC[C@@]21C (some centres not stated),31.2,.,.,.,0.9,.
SMILES,C8 TRAIL sens,SENP7 block,SENP6 inh,SENP8 block-1,SENP8 block-2,PPC-1+TRAIL kill
C(=N\NC1=Nc2cccc3cccc1c23)/c1ccccn1,70.7*,.,.,.,24.6,36.9
CCc1nc2ccc(C(=O)Nc3ccc4c(c3)OCO4)cc2nc1CC,10.0,49.7,13.5,51.4*,15.9,6.9
CCc1ccc2c(c1)c(N=NC1=NC(=O)CS1)c(O)n2C,0.8,6.0,4.7,3.1,40.1*,7.4
CC(C)CC(N)c1csc(NC(=O)c2cc(C(C)(C)C)nn2Cc2ccccc2)n1 (configuration not stated),84.4*,.,.,.,2.0,.
CCN(CC)CCNc1cc(C)nc2c1C(=O)C(=O)C=C2N1CCCCC1,46.5,17.8,30.9,12.6,55.6*,.
COc1cccc(C(=O)NCC(=O)N/N=C/c2ccc3c(c2)OCO3)c1,1.8,-9.3,-19.9,-0.1,11.5,.
CN1C(=S)SC(N(O)C(=O)Nc2cccc3ccccc23)C1(C)C (configuration not stated),-24.5,25.6,57.5*,22.6,-432.7,-24.3
Cc1nc2sc(C)c(C)c2c(=O)o1,3.5,-3.7,-7.0,-6.6,8.5,13.6
O=C(O)c1ccccc1Nc1ccccc1,7.0,-9.7,-10.1,-1.1,-2.1,.
Cc1ccc(C(=O)c2coc3c2C(=O)C(=O)c2ccccc2-3)cc1,-5.0,-2.3,23.1,2.8,55.9*,-7.8
CCc1cc(C(=O)NC2CCCN(Cc3ccccc3F)C2)n(C)n1 (configuration not stated),22.6,1.6,-1.6,-5.4,-5.0,.
Cc1nc2c(-c3ccc(F)cc3)cnn2c(N)c1-c1ccc(F)cc1,52.8*,-4.1,-14.4,-21.6,-310.6,.
O=[N+]([O-])CC(=Nc1ccc(F)cc1)N/N=C\c1oc(O)c2ccccc12,.,0.3,17.0,-1.3,.,20.9
CC(=O)C(C(C)=O)C1(O)C(=O)c2ccccc2C1=O,-5.5,17.6,40.3,-15.3,60.6*,24.3
O=C(COc1cc2oc(=O)c3c(c2cc1Cl)CCC3)Nc1ccccn1,-8.8,-0.3,-2.1,7.8,-96.9,.
O=[N+]([O-])c1ccccc1C1Nc2cccc3cccc(c23)N1,-5.8,2.7,20.2,23.5,50.6*,6.4
CN1/C(=C\C(=O)C[n+]2ccc(C(=O)c3ccccc3)cc2)C(C)(C)c2ccccc21,55.2*,-6.9,-9.6,-3.6,-2.4,21.4
CCN1CCCC1CNC(=O)c1ccc2c(c1)NC(=O)/C(=C\c1ccc(C)cc1)S2 (configuration not stated),78.7*,14.9,-4.4,-7.6,-33.2,.
CC(C)(C)c1ccc(C2CC2C(=O)N/N=C\c2ccc[nH]2)cc1 (configuration not stated),64.9*,2.7,-4.8,6.6,-1.1,9.0
COc1ccc(NC(=O)c2ccc(-c3ccc(C)c4ccccc34)o2)cc1,-32.4,-10.2,-1.2,5.3,-74.4,0.5

# Screening results from PubChem.
